A short description of the assay: Staphylococcus aureus RN4220 growth blockers – two temperatures, LtaS inhibitor project, primary screen (AID 720641). Particulars: S. aureus RN4220 growth, OD600, 20 h, 42 °C, stronger effect = lower value.

Among all 170,000 compounds or so, about 900 (0.53%) were called active.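 The calls were made as follows: active = relative growth at most 50% at the other temperature and 20+ points below 30 °C, or under 10% at both; inactive = the rest, inconclusive results apart.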 The full list was thinned out, with actives kept by preference.

For `[C-]#[N+]c1ccc(Cl)cc1C(C)S(=O)(=O)c1ccc(C)cc1` (stereo not given), the relative growth is 4.29% (active). This compound returned a relative growth (measured here: growth at 30 °C) of 7.07%.

Regarding `CN1C(=O)C(C(=O)O)C2CC1Oc1ccccc12` (stereo not given), the relative growth is 91.5% (inactive). Also, the relative growth (measured here: growth at 30 °C) was 72.8%.

Consider `Cc1cc(N2CCNCC2)nc(C)n1`, for which the relative growth is 91.3% (inactive). Under “measured here: growth at 30 °C”, this compound had a relative growth of 82.9%.

On to `CN(C)c1ccc(/C=C2/C(=O)C3CCN2CC3)cc1`, for which the relative growth was 112% (inactive). This compound also came in with a relative growth (measured here: growth at 30 °C) of 95.5%.

`O=C(Cn1cc(/C=C2/C(=O)NC(=O)N(Cc3ccco3)C2=O)c2ccccc21)NCC1CCCO1` (stereo not given): the relative growth is 98.4% (inactive). Moreover, the relative growth (measured here: growth at 30 °C) is 86.3%.

The record behind these values is PubChem BioAssay AID720641 (ICCB-Longwood Screening Facility, Harvard Medical School, 2013).
